Consider 14 compounds from PubChem BioAssay (NCI).

This is part of a sample that, as a whole, favours compounds with a hit. Of some 83,000 tested, about 20% had one in any assay.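 Cell lines were cultured in 96-well plates, exposed to a single compound concentration, and assessed for percent growth 48 hours later.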 Values without a mark were called inactive. Activity calls are given as the source filed them. How the source made its calls: active means growth percent below 10; inactive means the rest.

Test systems include T-47D breast; BT-549 breast; MDA-MB-435 melanoma; SW-620 colon; MCF7 breast; HCT-116 colon; HCC-2998 colon; KM12 colon.
Assay in all cases: NCI-60 one-dose screen, 48 h (100 = growth as untreated, 0 = no growth, -100 = all killed)
What all share (conditions): 10 µM unless noted

On to `COc1ccc(-c2c(C)nn3c(NCCN4CCOCC4)cc(C)nc23)cc1OC`, for which the growth is 88.2% in the test on T-47D breast; 93.3% with BT-549 breast; 101% in the test with MDA-MB-435 melanoma; 99.4% with SW-620 colon; 95.3% in the test with MCF7 breast; 90% in the test on HCT-116 colon. The growth in the test with HCC-2998 colon was 104%; in the test with KM12 colon it was 107%.

Take `COc1ccc2nc3c(cc2c1)C(=O)CC(c1ccccc1)C3` (configuration not stated): the growth with T-47D breast was 75%; in the test on BT-549 breast, 51.7%; in the test on MDA-MB-435 melanoma, -67.7% (active); in the test on SW-620 colon it was 17.8%; in the test on MCF7 breast, 56.2%; with HCT-116 colon it was 11.1%. Also, the growth in the test with HCC-2998 colon was 91.3%; in the test on KM12 colon, 10.8%.

In the case of `CN(C)CCCNc1nc(-c2cccc(C(Cl)(Cl)Cl)c2)nc(C(Cl)(Cl)Cl)n1`, the growth with T-47D breast is 109%; in the test with BT-549 breast, 77.8%; with MDA-MB-435 melanoma, 105%; in the test on SW-620 colon, 98.8%; with MCF7 breast it was 93.5%; in the test with HCT-116 colon it was 92.9%. For the same compound, the growth was 107% with HCC-2998 colon and 111% in the test on KM12 colon.

In the case of `COc1ccc(C2=C(c3cn(C)c4ccccc34)C(=O)OC2)cc1OC`, the growth in the test on T-47D breast is 23.8%; in the test with BT-549 breast, 45.9%; in the test on MDA-MB-435 melanoma, -8.21% (active); in the test with SW-620 colon it was 19.7%; with MCF7 breast, 18.8%; with HCT-116 colon, 29.3%. The growth was 65.9% in the test with HCC-2998 colon and 26.4% in the test with KM12 colon.

In the case of `c1coc2occoc=2o1`, the growth in the test with T-47D breast was 98%; in the test with BT-549 breast it was 104%; in the test on MDA-MB-435 melanoma, 102%; with SW-620 colon it was 110%; in the test on MCF7 breast, 104%; with HCT-116 colon it was 109%. Moreover, the results for the growth in the test with HCC-2998 colon and in the test with KM12 colon were 108% and 106%, respectively.

In the case of `CCOC(=O)c1nn(C2CCCCO2)c2ccc(NS(=O)(=O)c3ccc(C)cc3)cc12` (configuration not stated), the growth is 80% in the test with T-47D breast; 91.8% in the test on BT-549 breast; 100% with MDA-MB-435 melanoma; 98.1% in the test on SW-620 colon; 93.1% in the test on MCF7 breast; 87.8% in the test with HCT-116 colon. The values for the growth with HCC-2998 colon and with KM12 colon were 107% and 104%, respectively.

For the compound `O=C1Cc2c(sc3c(F)cccc23)C(c2ccccc2[N+](=O)[O-])N1` (configuration not stated), the growth with T-47D breast is 78.6%; in the test on BT-549 breast, 99.6%; in the test on MDA-MB-435 melanoma, 108%; in the test on SW-620 colon it was 79.3%; in the test on MCF7 breast, 81.4%; with HCT-116 colon, 85.9%. In addition, the growth is 119% in the test on HCC-2998 colon and 100% in the test on KM12 colon.

Regarding `COc1ccc(NC(=S)NNc2ccc(-c3ccc(OC)c(OC)c3)nn2)cc1`, the growth was 96.4% in the test on T-47D breast; 98.5% in the test on BT-549 breast; 107% with MDA-MB-435 melanoma; 102% in the test on SW-620 colon; 96.5% in the test with MCF7 breast; 102% with HCT-116 colon. The figures for the growth with HCC-2998 colon and with KM12 colon were 109% and 104%, respectively.

As for `CCCCCn1c(C)cc(/C=C\c2ccc3cc(C)ccc3[n+]2C)c1C`, the growth was -49.1% (active) in the test on T-47D breast; -29.9% (active) in the test with BT-549 breast; -90.2% (active) with MDA-MB-435 melanoma; -35.9% (active) in the test with SW-620 colon; -18.2% (active) in the test on MCF7 breast; -34.4% (active) with HCT-116 colon. The growth is -70.1% (active) in the test on HCC-2998 colon and -72.4% (active) with KM12 colon.

With `CCOC(=O)c1cnc2ccc(Br)cc2c1Nc1cccc(S(N)(=O)=O)c1`, the growth with T-47D breast was 81.4%; with BT-549 breast, 96.3%; in the test with MDA-MB-435 melanoma, 101%; with SW-620 colon, 99.2%; with MCF7 breast it was 93.8%; with HCT-116 colon it was 85.6%. The growth was 115% in the test with HCC-2998 colon and 96% with KM12 colon.

For the compound `COc1ncc(-c2ccc3nccc(C#CCCCCC(=O)O)c3c2)cc1NS(=O)(=O)c1ccc(F)cc1F`, the growth in the test with T-47D breast is -18.1% (active); with BT-549 breast, 4.54% (active); with MDA-MB-435 melanoma, 29.5%; in the test on SW-620 colon it was 50.7%; with MCF7 breast, 6.95% (active); in the test with HCT-116 colon, 41.1%. In addition, the figures for the growth in the test on HCC-2998 colon and in the test on KM12 colon were 29.4% and 41.6%, respectively.

On to `CC[C@]1(O)CC2CN(CCc3c([nH]c4ccccc34)[C@@](C(=O)OC)(c3cc4c(cc3OC)N(C=O)[C@H]3[C@@](O)(C(=O)OC)[C@H](OC(C)=O)[C@]5(CC)C=CCN6CC[C@]43[C@@H]65)C2)C1` (some centres not stated), for which the growth in the test with T-47D breast was 91%; in the test with BT-549 breast, 15.7%; with MDA-MB-435 melanoma it was -25.7% (active); in the test with SW-620 colon it was 24%; with MCF7 breast it was 21.9%; in the test on HCT-116 colon, 5.51% (active). For the same compound, the growth with HCC-2998 colon is 0.206% (active); in the test with KM12 colon it was -30.7% (active).

For the compound `C=C(C)[C@@H]1CC[C@]2(C(=O)O)CC[C@]3(C)[C@H](CC[C@@H]4[C@@]5(C)C/C(=C/c6ccco6)C(=O)C(C)(C)[C@@H]5CC[C@]43C)[C@@H]12`, the growth in the test with T-47D breast was -8.1% [100 µM] (active); in the test on BT-549 breast it was -67.8% [100 µM] (active); in the test with MDA-MB-435 melanoma, -75.9% [100 µM] (active); in the test on SW-620 colon, -34.7% [100 µM] (active); in the test on MCF7 breast it was -53.2% [100 µM] (active); in the test on HCT-116 colon, -74.7% [100 µM] (active). Moreover, the growth with HCC-2998 colon is -78.1% [100 µM] (active); in the test on KM12 colon, -96.3% [100 µM] (active).

Regarding `CCN(CC)CCCC(C)Nc1ccnc2cc(Cl)c(SCc3ccccc3)cc12` (configuration not stated), the growth with T-47D breast was -58.3% (active); in the test with BT-549 breast, -81% (active); with MDA-MB-435 melanoma, -71.2% (active); in the test on SW-620 colon, -85.3% (active); in the test with MCF7 breast, -49.5% (active); in the test with HCT-116 colon it was -67.8% (active). For the same compound, the growth with HCC-2998 colon is -84.1% (active); with KM12 colon it was -32.4% (active).
